Values joined by “and” are separate entries in the source; they are usually repeats but may differ in a detail not shown here. Equal values may be shown once. Compounds without any hit were thinned out: in the full panel of roughly 79,000, 15% have a hit. No stated cut-off is given here; in the data, active means growth inhibition above about 70%; inactive means the rest.
What was measured:
[1] = NCI Yeast Anticancer Drug Screen. Data for the rad50 strain (AID 155);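 further: 0% = growth of vehicle-only cultures of the same strain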; details: S. cerevisiae rad50 strain growth inhibition, active compounds read high; at 50.0 µM unless noted
How it was run: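 Yeast carrying a defined DNA repair defect were exposed to test compounds, and growth was compared with vehicle-treated controls to give percent inhibition.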

[2] = NCI Yeast Anticancer Drug Screen. Data for the mec2-1 strain (AID 157); details: S. cerevisiae mec2-1 strain, active compounds read high; at 50.0 µM unless noted
How it was run: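 Strain: mec2-1 (DNA repair/cell cycle alteration). Compound exposure, then growth measured; inhibition expressed relative to vehicle.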

[3] = NCI Yeast Anticancer Drug Screen. Data for the sgs1 mgt1 strain (AID 161);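 further: 0% = growth of cultures given vehicle only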; details: S. cerevisiae sgs1 mgt1 strain, active compounds read high; at 50.0 µM unless noted
How it was run: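 Inhibition of yeast growth, normalised to vehicle-treated controls, is reported for a strain bearing genetic alterations in DNA damage repair.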

[4] = NCI Yeast Anticancer Drug Screen. Data for the cln2 rad14 strain (AID 165);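 further: 0% = growth equal to vehicle treated cultures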; details: S. cerevisiae cln2 rad14 strain, active compounds read high; at 50.0 µM unless noted
How it was run: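 Compounds are applied to the cln2 rad14 yeast strain, and growth is then compared with that of vehicle-treated cultures to give inhibition.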

[5] = NCI Yeast Anticancer Drug Screen. Data for the bub3 strain (AID 167); details: S. cerevisiae bub3 mutant strain, active compounds read high; at 50.0 µM unless noted
How it was run: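 Compounds were applied to a genetically altered yeast strain carrying a cell-cycle control defect. Growth inhibition was scored against vehicle-treated controls.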

[6] = NCI Yeast Anticancer Drug Screen. Data for the mlh1 rad18 strain (AID 175); details: S. cerevisiae mlh1 rad18 strain growth inhibition, active compounds read high; at 50.0 µM unless noted
How it was run: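 Read-out is yeast growth inhibition, calculated against vehicle-only controls. The compound was applied to a strain engineered with DNA damage repair alterations.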

Measured: growth inhibition

COc1ccc(N2CC[N+](c3ccc(N(C)C)cc3)=C2C2=[N+](c3ccc(N(C)C)cc3)CCN2c2ccc(OC)cc2)cc1
inactive: [1] 0.3% | [2] -6.8% | [3] -17.4% | [4] -7.6% | [5] -10.2% | [6] 20.5%

Cn1cnc2[nH]c(=O)[nH]c(=O)c21
inactive: [1] 3.9% | [2] 12.9% | [3] -8.95% | [4] 1.95% | [5] 8.85% | [6] -0.75%

CN(C)c1c2ccccc2c(NC=O)c2ccccc12
inactive: [1] 3.45% | [2] -14.9% | [3] 11.7% | [4] 24.6% | [5] -1.05% | [6] 9%

CCOc1ccccc1N=C(NC(=O)CC)SC
inactive: [1] 39% | [2] 26.8% | [3] -7.15% | [4] 12.1% | [5] 32.3% | [6] 52%

C[Si](C)(CCl)N([Si](C)(C)CCl)[Si](C)(C)CCl
inactive: [1] 13.1% | [2] 8.55% | [3] 0.7% | [4] -19.7% | [5] -2.6% | [6] -10.1%

C/C(=C\c1ccccc1)c1ccccn1
inactive: [1] -2.25% and -1.9% | [2] -4.6% and -17.4% | [3] -6.25% and 10.8% | [4] -68.8% and -22.6% | [5] -19.1% and 15.2% | [6] -7.4% and 8.3%

Cc1c(Cl)cccc1NC(=O)CCl
inactive: [1] 7.95% | [2] 32.1% | [3] 28.2% | [4] 5.75% | [5] -3.85% | [6] 16.2%

O=C1COC(=O)CO1
inactive: [1] -15.6% | [2] -18.9% | [3] -5.7% | [4] 34.2% | [5] 8.55% | [6] -10.7%

C=C1CCCC(C)(C)[C@@H]1CC/C(C)=C/Cn1c2cccc(=O)c-2nc2ccccc21
inactive: [1] 12.8% | [2] 6.75% | [3] 2.15% | [4] 2.4% | [5] -17.4% | [6] 19.2%
